Source: PubChem BioAssay AID651593 (National Center for Advancing Translational Sciences (NCATS), 2012)
Among all 1,100 compounds or so, about 860 (78%) were called active. Inconclusive results (about 19%) are left out. Calls come from the whole dose curve; as a rule, active = well fitted activation curve with a large enough effect; inconclusive = small, poorly fitted or top-dose-only effect; inactive = flat fitted curve, though single readings scatter. The set was probably picked from earlier hits. This is one part of the list.

Experiment: qHTS of Nrf2 Activators: Hit Validation in Primary Assay; note: nearly all actives have a fitted effect of over 70% in size
Details: Nrf2/ARE reporter cell assay; Potency: activation; series mostly up to 46.1 µM
Text: Many diseases have some form of oxidative stress injury and ties to inflammation, causing a host of problems for the patient. The antioxidant response element (ARE) plays an important role in alleviating the harmful effects of oxidative stress. The antioxidant response element (ARE) is a transcriptional regulatory element involved in the activation of genes coding for a number of antioxidant proteins and detoxifying enzymes. These enzymes work in concert to protect tissues from oxidative insults and chemical toxicities in human hepatocytes and immune cells. The protective effects of ARE activation are primarily triggered through Nrf2 (NF-E2-related factor) binding to and activating AREs. It is known that Nrf2 controls the production of over 250 antioxidant and detoxification proteins (Hu et al., 2006), thereby protecting tissues by increasing cellular antioxidant content and suppressing inflammatory signaling pathways. The transcription factor Nrf2 is a central link between oxidative chemicals, such as phenolic antioxidants and electrophilic compounds, and the activation of ARE. Nrf2 levels are constitutively low as a consequence of its interaction with Keap1, which targets its degradation (Zipper and Mulcahy, 2002). Electrophiles react with key cysteine residues in Keap1, releasing Nrf2 and allowing its translocation to the nucleus. Once within the nucleus, Nrf2 complexes with coactivators such as p300, and binds to the AREs to induce gene transcription of cytoprotective enzymes, resulting in the prevention of toxicity. Activation of Nrf2 protects tissues by increasing cellular antioxidant content and suppressing inflammatory signaling pathways. Identifying novel and potent Nrf2 activators by using the AREc32 cell line to detect ARE activation by small molecules will lead to the identification and development of probes to study protective pathways in multiple tissues. These specific probes are essential to study the ARE pathway, and eventually to determine whether this pathway does activate genes that could protect against a host of diseases, including cardiovascular diseases, obesity, diabetes, Alzheimer's, and Parkinson's disease.
This project's aim is to identify novel and potent Nrf2 activators by using the AREc32 cell line to detect ARE activation by small molecules, which will lead to the identification and development of probes to study the ARE pathway.
NIH Chemical Genomics Center [NCGC]
NIH Molecular Libraries Probe Centers Network [MLPCN]
Assay Submitter (PI): Curtis Klaassen, University of Kansas Medical Center
Quantification of ARE activation after compound treatment was measured by the Steady-Glo Luciferase (R) assay system (Promega) in AREc32_fluc stable cells. The Steady-Glo reagent acts by cell lysis and generation of a luminescent signal proportional to ARE activation, through the luciferase reporter in the AREc32 stable cell line. AREc32_fluc cells were harvested from T225 flask and resuspended in phenol red free OPTI-MEM medium with 5% FBS. Then 5 microL of 200,000 cells/mL resuspended cells were dispensed into each well of white, solid bottom, 1536-well tissue culture-treated plates using a Multidrop Combi dispenser. After overnight culture at 37 degrees C with 5% CO2, a total of 23 nL of compounds at 5 selected concentrations from the MLSMR/Sytravon or positive control (40 uM stock of CDDO-IM and 2 mM of tBHQ) in DMSO was transferred to each well of the assay plate using a pintool (Kalypsys, San Diego, CA), and the plates were further incubated at 37 degrees C with 5% CO2 for 24 hours. After that, 2 microL of Steady Glo luminescent substrate mix (Promega) was added to each well. The plate was incubated at room temperature for 30 minutes. The plates were measured on a ViewLux plate reader (PerkinElmer) with clear filter.
Potency is the fitted concentration of half-maximal effect.

| Structure (SMILES) | Potency |
| --- | --- |
| Cc1cc(-c2sccc2C)nc(-n2cccc2)n1 | 5.8 µM (active) |
| O=c1cc(-c2ccccc2Cl)oc2c(Br)ccc(O)c12 | 6.51 µM (active) |
| Nc1nc(Nc2ccccc2F)nc(NCc2ccco2)c1[N+](=O)[O-] | 2.31 µM (active) |
| Brc1ccccc1C1N=C(c2ccccc2)NO1 (stereo not drawn) | 5.8 µM (active) |
| COC(=O)c1ccccc1NC(=O)/C=C/c1ccco1 | 0.411 µM (active) |
| CC(=O)N(/N=C1\Sc2ccccc2C1=O)c1ccccc1 | 20.6 µM (active) |
| O=[N+]([O-])c1cccc(-c2cn(-c3ccccc3)c(=S)[nH]2)c1 | inactive |
| CC1CCCCC1NC(=O)COC(=O)c1c2c(nc3ccccc13)/C(=C/c1ccco1)CC2 (stereo not drawn) | 8.2 µM (active) |
| CCOc1cc(/C=C/c2ccc3cccc([N+](=O)[O-])c3n2)cc(Cl)c1O | 0.517 µM (active) |
| O=C(Nc1ccc(Cl)cn1)c1cnn2cccnc12 | 5.17 µM (active) |
| COc1ccc(S(=O)(=O)N2CCN(C(=O)c3ccc([N+](=O)[O-])o3)CC2)cc1 | 5.8 µM (active) |
| Cc1ccc2c(N)c(C(=O)c3ccccc3)sc2n1 | 14.6 µM (active) |
| N/C(=N\OC(=O)c1cccc2ccccc12)c1ccc(Br)cc1 | 9.2 µM (active) |
| COc1ccc(NC(=O)CSc2ccc(-c3ccco3)nn2)cc1OC | 5.17 µM (active) |
| O=C1c2cccc3cccc(c23)C(=O)N1CCCN(C(=O)c1cccs1)c1cccc(F)c1 | 2.31 µM (active) |
| Cn1c(=O)c2nc(NCc3ccccc3)sc2n(C)c1=O | 1.46 µM (active) |
| CCC(CC)c1nnc(NC(=O)/C=C/c2ccco2)s1 | 1.46 µM (active) |
| O=C(/C=C\c1ccc2c(c1)OCO2)CC1(O)C(=O)Nc2ccccc21 (stereo not drawn) | 23.1 µM (active) |
| O=C(Nc1ccc(OC(F)F)cc1)c1ncc(Cl)c(Cl)c1Cl | 16.4 µM (active) |
| Cc1cc(C(=O)Nc2cc(Br)ccc2O)on1 | 13 µM (active) |
| O=C(/C(C=Nc1cccc(C(F)(F)F)c1)=C(/O)c1ccco1)C(F)(F)F | 11.6 µM (active) |

| Structure (SMILES) | Potency |
| --- | --- |
| Cc1cccc2cc3c(nc12)-c1ccccc1C3=O | 10.3 µM (active) |
| CC(=O)c1cc2c(cc1NC(=O)c1ccco1)OCCO2 | 3.66 µM (active) |
| FC(F)(F)c1cc(-c2cccs2)nc(NCc2ccco2)n1 | 4.61 µM (active) |
| Cc1cc(C)n2nc(/C(C#N)=C/c3ccccn3)c(C#N)c2n1 | 18.4 µM (active) |
| O=C(CSc1ccc(-c2ccco2)nn1)N1CCCCC1 | 1.84 µM (active) |
| c1ccc(Cn2ncc3c(NCc4ccco4)ncnc32)cc1 | 2.06 µM (active) |
| COc1ccc(Cl)cc1NC(=O)c1cc(-c2ccccc2O)n[nH]1 | 2.91 µM (active) |
| CSc1nnc(-c2ccco2)c(-c2ccco2)n1 | 11.6 µM (active) |
| CSc1nc(Oc2ccc3ccccc3c2)c2sccc2n1 | 5.8 µM (active) |
| c1ccc(N=NC2=NN(c3ccccc3)CS2)cc1 | 5.8 µM (active) |
| O=C(CSc1nccc(-c2cccs2)n1)Nc1cccc(Cl)c1Cl | 2.31 µM (active) |
| Nc1nccc(/C=C/c2c(F)cccc2Cl)n1 | 9.2 µM (active) |
| CSC1=NC(C)(C)C=C(/C=C/c2ccc(Cl)cc2)N1 | 9.2 µM (active) |
| CCOC(=O)c1c(NC(=O)/C=C/c2ccc(C)o2)sc(C)c1C | 3.26 µM (active) |
| Cc1ccc(N=C2NC(=O)/C(=C/C=C/c3ccco3)S2)cc1 | 2.06 µM (active) |
| Cc1ccc(-c2nc3sc(C#N)c(N)n3c(=O)c2C#N)cc1 | 8.2 µM (active) |
| Fc1cccc2sc(Nc3nc4ccccc4s3)nc12 | 2.31 µM (active) |
| N#Cc1nc(-c2ccco2)oc1N1CCCC1 | 2.31 µM (active) |
| O=C1C=C(C#Cc2ccccc2)C[C@@H](c2ccc(F)cc2)C1 | 11.6 µM (active) |
| O=c1oc2ccc(Cl)cc2nc1/C=C(\O)c1ccco1 | 14.6 µM (active) |
| Cc1c(=O)n(OCc2ccc(Cl)cc2)c2ccccc2[n+]1[O-] | 1.64 µM (active) |

| Structure (SMILES) | Potency |
| --- | --- |
| O=C(Nc1ccccc1C(=O)N/N=C/c1ccco1)c1ccccc1 | 2.31 µM (active) |
| CCCN(C(=O)c1ccco1)c1nnc(-c2ccccc2C)s1 | 8.2 µM (active) |
| O=c1[nH]c(O)c(/C=C2\C=Nc3ccc(Br)cc32)[nH]1 | 8.2 µM (active) |
| O=[N+]([O-])c1cccc(C=NN=Cc2ccccc2O)c1 | 8.2 µM (active) |
| Clc1ccc2nc(-c3ccco3)c(Cc3ccccc3)n2c1 | 23.1 µM (active) |
| COc1cccc(/C=C2/CCC(CN(C)C)C2=O)c1 (stereo not drawn) | 3.66 µM (active) |
| CCOc1ncccc1C(=O)NNC(=O)c1ccc(NS(=O)(=O)c2cccs2)cc1 | 2.59 µM (active) |
| COc1ccccc1Cc1c(-c2ccco2)nc2ccc(Cl)cn12 | 16.4 µM (active) |
| O=C1NC(=Nc2ccccc2)S/C1=C\C=C\c1ccco1 | 2.31 µM (active) |
| COc1cccc(-c2nc(-c3ccccc3)no2)c1 | 2.91 µM (active) |
| O=C(COCc1cc(-c2ccc(F)cc2)on1)Nc1cc(Cl)ccc1O | 8.2 µM (active) |
| COC(=O)c1ccc2nc(-c3ccc(F)cc3)c(CC3CCCCC3)n2c1 | 9.2 µM (active) |
| COc1ccccc1NC(=O)/C=C\c1ccco1 | 1.84 µM (active) |
| Cc1c(=O)n(OCc2ccccc2)c2ccccc2[n+]1[O-] | 3.26 µM (active) |
| O=[N+]([O-])c1ccc(Cl)cc1N/N=C/c1ccncc1 | 0.731 µM (active) |
| O=C(CSc1nnc(-c2cccnc2)o1)c1cc2ccccc2oc1=O | 18.4 µM (active) |
| CCCS(=O)(=O)c1nc(S(=O)(=O)c2ccc(C)cc2)c(N2CC(C)OC(C)C2)s1 (stereo not drawn) | inactive |
| C=CCc1cccc(C=Nc2cc(Br)ccc2O)c1O | 3.26 µM (active) |
| FC(F)(F)c1cc(-c2ccco2)nc(-n2nnc3ccccc32)n1 | 2.59 µM (active) |
| COc1ccc(Cc2c(-c3ccccc3)nc3c4ccccc4ccn23)c(C)c1 | 6.51 µM (active) |
| O=C(CCNc1cc(Cl)cc(Cl)c1)c1cccs1 | 6.51 µM (active) |
